# The supplement of paper PMC6555819
# Test system: VDR:RXRa (NR concentration 270 nM, RXRa partner concentration 90 nM)
# Test: PBM binding z-score (relative to random genomic background probes); higher = stronger binding; sequences stand for … in GC…GCGATTGACAGCGTAGAATGAAGG
# Procedure: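 Protein-binding microarray (Agilent 4x180K custom design, double-stranded 60-nt probes: 5' GC cap, 34-nt variable region, 24-nt constant primer region; full probe sequence given). Purified or IVT nuclear receptor:RXRα heterodimers (3:1 NR:RXRα, mostly 270:90 nM) or homodimers were incubated for 1 h in PBS with 2% milk and no ligand, then detected with Alexa488 antibodies. Fluorescence from o1-orientation probes (~5 replicates averaged) was converted to z-scores against 500 random hg19 background probes. Variable regions are seed direct-repeat (DR0–DR5) sites, all their single-nucleotide variants and half-site ablations.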
row,Sequence,PBM binding z-score
1,ATCGAAACGTCGTGAGGTGAGTATACAGAAAGGC,-0.25
2,CAAAGTAGGTCAAGAGGTCAAAGTCCGCTTCCCG,6.25
3,GACACAGGGTCAGCTAGAGGCCAGAGTATGGAAA,3.19
4,CGTCAAAGTTCTAGGTAACGTAACAGAAAGCAGC,0.0814
5,CCTTCTGGGCCATTCAGAGGTCATTGATCATATG,4.01
6,CGAACTAGGTCACCAGGAAAGTGAAGAGGTTGGA,1.66
7,TCGAGTACGTTACGGGGGCATTCAGGGATGAAGA,3.76
8,GCTGCTAGGTCATGTTGGTCAGCTAACGGGTACG,2.15
9,TCGAGTAGGTTACGGGGGTATTCAGGGATGAAGA,2.64
10,CCTAGCAGGCCAGGTTCACTCAAGCATTTCGCTT,2.09
11,ATAGGTAGGTTAGGGTCATTCAGAAAGTAGGGAA,5.05
12,CAAACTAGGTCAAAGGTCAGAGTCGAGCCAACCA,5.78
13,ATCGAAAGGTCGACGAGGAGAGTATACACCGTTT,3.3
14,CAGAGTAGGTTACGAGGGGGCATTCAGTGCGAAT,5.33
15,ATATGTAGGTTAGGATCATTCAGAAAGTAGGGAA,0.744
16,AGTCAAATTTCACTAGGTAACGTAAGATTCAGCT,0.337
17,ACTAGTTGTTCAGCTGAGGTCACACACAATTCGG,4.06
18,CGAACTAGGTCAGAGGACAGTGAAAGGCGACGTA,0.161
19,CTAAGTAGGTTAAGGGGGTCATTCAGTTTGAAAG,7.19
20,CGAACTAGGTCAAAGGACAGTGAGAGGCGACGTA,1.19

row,Sequence,PBM binding z-score
1,ATATGTAGGTTACGTCCGGGTCATTCAGGCTATG,4.14
2,CGTCCAAGGTAAATGCTAGGTCAGTGAAAGCATT,0.355
3,ATATGGAGGTTAAGGGTCATTCAGGTTGGTTCGC,6.32
4,GATACACGGTCAAGGCCAGAGTACGCGTATTGAT,-0.0304
5,CTCGAAAGGTGGTGCTCAGGTGAGTATACCAAAC,-0.508
6,TTGAGTAGGTTACGGGGGCATTCAGGGATGAAGA,4.34
7,CGAACTAGGTCACGAGGACAGTGAAGAGGTTGGA,2.75
8,CCTACAGGGCCAAAGGTCATTGATTCCAATGCTC,5.03
9,CTATGTAGGTTAAGGGGGTCATTCCGTTTGAAAG,7.25
10,GCTTACGGGTGAAAGGTTATAGCATGAATAGAAT,2.17
11,ATATGTAGGTTAGGCTCATTCAGAAAGTAGGGAA,-0.124
12,ATCGAAAGGTCGTGAGGTGTGTATACAGAAAGGC,4.55
13,CCTTACAGGTCAAGGTTATAGCACGGGTGGTACG,3.41
14,ATATGTGGGTTATCGGGTCATTCAGTTTGCGCAT,5.21
15,AATACAGGATCACTAGGCCAGAGTAGGTACGAAT,-0.235
16,ATACGTAGGTTACATCCGGGTCATTCAGGCTATG,4.16
17,CGGACTGGGGCAAAGGTTACCATACTCAGTACGA,1.9
18,CTATGTAGGTTAATGGGGTCATTCAGTTTGAAAG,7.83
19,AGAATGAGGTTAACAAAGATCAGGGAAACGCTTG,1.71
20,TCATATAGGTAAAAGGTCAAAGTCGGTGTGGTAA,5.3
